Experimental data as given in ChEMBL document CHEMBL2218924, “A broad activity screen in support of a chemogenomic map for kinase signalling research and drug discovery” (Biochem J, 2013).

How the values were obtained:
[1] = biological target: T1, Serine/threonine-protein kinase D2 (Homo sapiens) (UniProt Q9BZL6); settings: at 1 µM
T1 sequence (whole entry): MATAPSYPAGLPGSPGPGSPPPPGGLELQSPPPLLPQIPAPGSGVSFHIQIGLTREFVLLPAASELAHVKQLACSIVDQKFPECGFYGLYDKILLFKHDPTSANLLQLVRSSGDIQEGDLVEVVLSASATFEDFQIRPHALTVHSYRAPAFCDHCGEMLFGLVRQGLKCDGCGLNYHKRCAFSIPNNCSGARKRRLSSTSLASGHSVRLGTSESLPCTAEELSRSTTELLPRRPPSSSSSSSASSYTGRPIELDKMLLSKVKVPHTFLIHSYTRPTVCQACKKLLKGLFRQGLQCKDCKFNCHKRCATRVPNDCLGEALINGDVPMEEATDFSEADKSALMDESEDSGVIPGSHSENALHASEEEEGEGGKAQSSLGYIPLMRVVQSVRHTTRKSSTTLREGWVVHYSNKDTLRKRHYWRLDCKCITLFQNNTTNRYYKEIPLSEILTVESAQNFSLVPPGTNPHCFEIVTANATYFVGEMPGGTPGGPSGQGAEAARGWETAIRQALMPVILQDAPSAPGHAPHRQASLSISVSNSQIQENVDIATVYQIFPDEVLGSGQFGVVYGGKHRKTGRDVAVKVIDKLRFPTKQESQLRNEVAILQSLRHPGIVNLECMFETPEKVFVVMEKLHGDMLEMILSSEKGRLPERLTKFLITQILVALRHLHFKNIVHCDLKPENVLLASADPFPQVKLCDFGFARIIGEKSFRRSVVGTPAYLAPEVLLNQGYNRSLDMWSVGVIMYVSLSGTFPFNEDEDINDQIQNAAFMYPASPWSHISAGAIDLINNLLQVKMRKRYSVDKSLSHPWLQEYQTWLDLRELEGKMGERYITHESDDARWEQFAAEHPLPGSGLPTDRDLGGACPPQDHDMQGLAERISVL

[2] = biological target: T1, Serine/threonine-protein kinase D2 (Homo sapiens); settings: at 10 µM
[3] = biological target: T2, cGMP-dependent protein kinase 1 (Homo sapiens) (UniProt Q13976); settings: at 1 µM
T2 sequence (whole entry): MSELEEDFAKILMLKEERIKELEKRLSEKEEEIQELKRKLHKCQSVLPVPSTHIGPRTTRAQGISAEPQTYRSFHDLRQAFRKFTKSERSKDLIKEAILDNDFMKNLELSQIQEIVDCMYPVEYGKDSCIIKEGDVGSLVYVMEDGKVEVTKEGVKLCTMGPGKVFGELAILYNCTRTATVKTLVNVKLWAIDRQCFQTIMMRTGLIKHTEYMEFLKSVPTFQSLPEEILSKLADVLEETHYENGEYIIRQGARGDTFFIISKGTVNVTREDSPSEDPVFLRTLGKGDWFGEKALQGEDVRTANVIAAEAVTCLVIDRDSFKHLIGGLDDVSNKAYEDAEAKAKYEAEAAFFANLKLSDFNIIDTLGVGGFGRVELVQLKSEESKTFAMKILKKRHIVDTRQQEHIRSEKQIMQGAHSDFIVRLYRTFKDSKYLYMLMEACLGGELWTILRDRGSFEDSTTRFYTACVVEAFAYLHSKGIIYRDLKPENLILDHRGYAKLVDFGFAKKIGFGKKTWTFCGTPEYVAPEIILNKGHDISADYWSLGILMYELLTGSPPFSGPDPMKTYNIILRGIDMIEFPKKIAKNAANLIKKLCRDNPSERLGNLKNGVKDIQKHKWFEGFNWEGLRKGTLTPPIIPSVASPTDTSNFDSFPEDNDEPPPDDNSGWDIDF

[4] = biological target: T2, cGMP-dependent protein kinase 1 (Homo sapiens); settings: at 10 µM
[5] = biological target: T2, cGMP-dependent protein kinase 1 (Homo sapiens); settings: at 1 µM; remark: listed apart in the source
[6] = biological target: T2, cGMP-dependent protein kinase 1 (Homo sapiens); settings: at 10 µM; remark: listed apart in the source
[7] = biological target: Serine/threonine-protein kinase N2 (Homo sapiens) (UniProt Q16513); settings: at 1 µM
Serine/threonine-protein kinase N2 (Homo sapiens), sequence (Q16513 whole entry, looked up): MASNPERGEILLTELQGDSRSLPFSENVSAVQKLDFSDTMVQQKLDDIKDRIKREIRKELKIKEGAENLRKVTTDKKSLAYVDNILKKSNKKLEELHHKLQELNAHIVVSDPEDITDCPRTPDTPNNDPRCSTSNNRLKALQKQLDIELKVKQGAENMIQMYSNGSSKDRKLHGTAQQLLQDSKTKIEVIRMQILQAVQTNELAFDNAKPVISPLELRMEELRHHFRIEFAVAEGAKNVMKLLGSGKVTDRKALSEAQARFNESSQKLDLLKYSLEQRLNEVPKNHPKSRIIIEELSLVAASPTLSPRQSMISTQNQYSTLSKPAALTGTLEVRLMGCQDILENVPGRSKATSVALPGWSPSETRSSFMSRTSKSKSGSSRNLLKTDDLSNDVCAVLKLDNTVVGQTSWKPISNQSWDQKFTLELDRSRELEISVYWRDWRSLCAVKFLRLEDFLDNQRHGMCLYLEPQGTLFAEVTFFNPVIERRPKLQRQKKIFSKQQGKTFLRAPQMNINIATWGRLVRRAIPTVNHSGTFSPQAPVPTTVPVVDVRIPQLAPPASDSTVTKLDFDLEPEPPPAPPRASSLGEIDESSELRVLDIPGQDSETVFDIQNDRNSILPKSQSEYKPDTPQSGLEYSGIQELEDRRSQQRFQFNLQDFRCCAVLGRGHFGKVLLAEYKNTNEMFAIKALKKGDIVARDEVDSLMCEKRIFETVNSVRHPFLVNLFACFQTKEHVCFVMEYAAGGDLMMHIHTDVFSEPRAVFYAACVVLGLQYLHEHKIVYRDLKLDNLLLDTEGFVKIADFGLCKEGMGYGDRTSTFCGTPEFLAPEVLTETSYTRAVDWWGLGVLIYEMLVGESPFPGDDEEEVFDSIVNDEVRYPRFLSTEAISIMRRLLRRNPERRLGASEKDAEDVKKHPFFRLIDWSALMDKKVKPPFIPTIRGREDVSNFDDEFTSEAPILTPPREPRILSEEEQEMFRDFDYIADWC

[8] = biological target: Serine/threonine-protein kinase N2 (Homo sapiens) (UniProt Q16513); settings: at 10 µM
[9] = biological target: T3, MAP kinase-activated protein kinase 5 (Homo sapiens) (UniProt Q8IW41); settings: at 1 µM
T3 sequence (whole entry): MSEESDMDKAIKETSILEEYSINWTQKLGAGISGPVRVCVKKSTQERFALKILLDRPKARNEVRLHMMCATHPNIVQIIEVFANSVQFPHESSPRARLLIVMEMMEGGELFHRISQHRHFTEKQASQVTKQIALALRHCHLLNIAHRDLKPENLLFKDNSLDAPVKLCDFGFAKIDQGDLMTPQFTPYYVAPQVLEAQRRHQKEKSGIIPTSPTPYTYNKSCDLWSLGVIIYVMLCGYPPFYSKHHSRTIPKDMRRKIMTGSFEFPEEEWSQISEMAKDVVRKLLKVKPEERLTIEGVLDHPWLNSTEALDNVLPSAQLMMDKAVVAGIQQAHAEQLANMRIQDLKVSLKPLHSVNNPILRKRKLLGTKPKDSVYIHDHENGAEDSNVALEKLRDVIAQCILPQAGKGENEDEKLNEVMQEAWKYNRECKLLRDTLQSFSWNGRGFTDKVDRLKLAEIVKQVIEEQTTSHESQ

[10] = biological target: T3, MAP kinase-activated protein kinase 5 (Homo sapiens); settings: at 10 µM

| Compound | residual activity [1] [%] | residual activity [2] [%] | residual activity [3] [%] | residual activity [4] [%] | residual activity [5] [%] | residual activity [6] [%] | residual activity [7] [%] | residual activity [8] [%] | residual activity [9] [%] | residual activity [10] [%] |
| --- | --- | --- | --- | --- | --- | --- | --- | --- | --- | --- |
| COc1cc(OC)c(/C=C2\C(=O)Nc3ccccc32)c(OC)c1 | 108 | 105 | 97 | 108 | 83 | 73 | 99 | 87 |  |  |
| COc1cc2ncnc(Nc3ccc(OCc4ccccc4)cc3)c2cc1OC | 98 | 98 | 115 | 125 | 72 | 88 | 109 | 111 | 111 | 83 |
| CC(C)[C@H](CO)Nc1nc(Nc2cccc(Cl)c2)c2ncn(C(C)C)c2n1 |  |  |  |  |  |  |  |  | 102 | 59 |
| CCn1cnc2c(Nc3cccc(Cl)c3)nc(N[C@@H]3CCCC[C@@H]3N)nc21 | 97 | 96 | 92 | 88 | 89 | 70 | 80 | 49 | 119 | 124 |
| C[S+]([O-])c1ccc(-c2nc(-c3ccc(F)cc3)c(-c3ccncc3)[nH]2)cc1 (stereo unspecified) | 105 | 90 | 101 | 99 | 125 | 107 | 103 | 107 | 145 | 104 |
| O=C1Nc2ccc3ncsc3c2/C1=C/c1c[nH]cn1 | 30 | 3 | 13 | 2 | 7 | 1 | 4 | 2 | 49 | 18 |
| O=C1NC(=O)c2c1c1c3ccccc3n3c1c1c2c2ccccc2n1C1CCC3O1 | 92 | 90 | 84 | 73 | 76 | 74 | 47 | 25 |  |  |
| CC(C)(C)c1cc(C=C(C#N)C#N)cc(Br)c1O | 100 | 105 | 107 |  | 66 | 60 | 104 | 117 | 107 | 65 |
| COC(=O)[C@@]1(O)C[C@H]2O[C@]1(C)n1c3ccccc3c3c4c(c5c6ccccc6n2c5c31)C(=O)NC4 | 2 | 0 | 10 | 1 | 9 | 2 | 1 | 1 | 19 | 0 |
| c1cc(-c2cnn3cc(-c4ccc(OCCN5CCCCC5)cc4)cnc23)ccn1 |  |  | 73 | 25 | 66 | 12 | 47 | 6 |  |  |
| COc1ccc2c(c1)/C(=C/c1cnc[nH]1)C(=O)N2 | 97 | 39 |  |  |  |  |  | 40 | 122 | 63 |
| O=c1[nH]c2ccccc2n1C1CCN(Cc2ccc(-c3nc4cc5[nH]cnc5cc4nc3-c3ccccc3)cc2)CC1 | 100 | 108 | 108 | 110 | 86 | 97 | 112 | 115 | 75 | 37 |
| CCc1nc(-c2ccc(OC)cc2)[nH]c1-c1ccncc1 |  |  |  |  |  |  | 102 | 74 |  |  |
| O=[N+]([O-])/C=C/c1ccc2c(c1)OCO2 | 105 | 105 | 107 | 106 | 101 | 90 | 102 | 107 | 85 | 70 |
| COc1ccc2c(c[n+](C)c3c4cc5c(cc4ccc23)OCO5)c1OC |  |  |  | 92 | 92 | 87 |  | 92 | 84 | 52 |
